SMILES strings stand for the structures.

A short description of the experiment: modulators of HCV replicon luciferase signal, primary screen, HCV replication inhibitor project, Huh7 cells, luciferase reporter (AID 1109).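 Note: huh7 hepatoma cells harbouring a luciferase neomycin HCV replicon reporter; luciferase luminescence as measure of HCV replicon replication; test concentration not given here.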 The settings on record: 48 h, higher = more signal. A general note: A replicon is a self-replicating genome or part of one, used to study replication in cells.
Compound `CS(=O)(=O)CCOC(=O)C1=CC(CCCO)=CC(c2ccc(CN3CCCC3)cc2)N(Cc2sc3ccccc3c2Cl)C=C1C(=O)OCCS(C)(=O)=O` (stereo not given) displayed a z-score of -2.64.

With `CCOc1cc(C(O)C2C=CC3C(=O)NC(=O)C3N2Nc2ccc(Cl)cc2Cl)ccc1O` (stereo not given), the z-score is 0.822.

Consider `Cc1cc(C)c(C(O)C2C=CC3C(=O)N(c4ccccc4)C(=O)C3N2Nc2ccccc2F)c(C)c1` (stereo not given), for which the z-score was 0.937.

With `CCOC(=O)C[C@H]1[C@H](OC(=O)Cc2ccc3c(c2)OCO3)[C@@H](NC(=O)c2ccc3ccccc3n2)c2cc(OCCCO)ccc2N1C(=O)c1ccccc1`, the z-score is -1.26.

Compound `NCCCCCNC(=O)[C@@H]1C[C@@H]2C(=O)N[C@@H](CCCCN)C(=O)N2[C@@H]1c1ccc(O)cc1` gave a z-score of -1.48.

In turn, `O=C(C1N=C(c2ccc(OCCCO)cc2)N(c2ccccc2)O1)N1CCCCC1` (stereo not given) had a z-score of 0.65.

In turn, `C=CCC(OC(C)=O)[C@@H]1[C@@H](N(Cc2ccc(-c3ccccc3)cc2)C(=O)c2ccc(-c3ccccc3)cc2)c2cc(OCCCO)ccc2N1C(=O)c1ccc2ccccc2c1` (stereo not given in full) registered a z-score of -0.415.

`CCCC[C@@H](O)C1=C(COC)C[C@H]2C(=O)N(Cc3ccccc3)C(=O)[C@H]2[C@H]1CO`: the z-score is -0.655.

In the case of `COc1ccc(CCNC(=O)[C@@]2(Sc3ccc(C)cc3)CC(=O)N(Cc3ccccc3C(F)(F)F)[C@@H]2c2ccc(CO)cc2I)cc1`, the z-score was -2.42.

With `CCC#CCN(Cc1ccccc1Br)[C@H](/C=C/C1CC1)[C@@H](O)Cc1ccccc1`, the z-score is -2.19.

The compound `NCCCCCNC(=O)[C@H]1C[C@H]2C(=O)N3CCC[C@H]3C(=O)N2[C@H]1c1cccc(OCCO)c1` yielded a z-score of 0.5.

As for `CC(C)[Si](C#CCCCC#N)(O[C@H](c1ccccc1)c1cn(Cc2ccccc2)nn1)C(C)C`, the z-score was -0.147.

Turning to `CC(C)N1CC=CC23O[C@@H]4C=CCCOC(=O)C4[C@H]2C(=O)N(CCCO)[C@@H]3C1=O` (stereo not given in full), the z-score was -1.15.

Take `[N-]=[N+]=Nc1ccccc1C[C@]1(C(=O)NCC(O)CO)COC(c2ccc(OCCCO)cc2)=N1` (stereo not given in full): the z-score was -0.677.

The compound `COCC(=C=CC[C@H](O)c1ccc(CO)o1)CCO` had a z-score of -0.793.

Compound `CC(C)C(CO)N1C(=O)[C@@H]2[C@H]3C(=O)OCC=C[C@H]3OC23C=CCN(c2ccc(Cl)cc2)C(=O)[C@@H]13` (stereo not given in full) registered a z-score of -0.665.

Turning to `COc1ccc([Si](C)(C)[C@H]2[C@H](CC(=O)N3Cc4ccccc4C[C@H]3CO)O[C@@]3(C(=O)N(Cc4ccc(N5CCOC5=O)cc4)c4ccccc43)[C@@H]2C)cc1`, the z-score was -4.15.

In turn, `CCCC[C@@H](O)C1=C(COc2ccccc2)C[C@H]2C(=O)N(Cc3ccccc3)C(=O)[C@H]2[C@H]1CO` showed a z-score of -2.3.

Compound `C[C@@H]1NC(=O)[C@@H](Cc2ccccc2)NC(=O)[C@@]23C(=O)N[C@@H](Cc4ccccc4)C2[C@H](C)[C@@]2(C)O[C@H]2C3/C=C/C/C=C\CNC1=O` (stereo not given in full) came in with a z-score of -0.857.

Take `[N-]=[N+]=Nc1ccccc1C[C@]1(C(=O)NCCN2CCOCC2)COC(c2ccc(OCCCO)cc2)=N1`: the z-score is -1.92.

Regarding `CC(C)C(CO)N1C(=O)[C@@H]2C3C(=O)OCCC/C=C\[C@H]3OC23C=CCN(c2ccc4ccccc4c2)C(=O)[C@@H]13` (stereo not given in full), the z-score was -1.23.

Consider `C=C(/C(=C/C[C@H](OC(=O)c1ccncc1)c1ccc(CO)o1)c1cnc2ccccc2c1)C(C)C`, for which the z-score was -2.1.

With `C=CCOC(=O)[C@@H]1[C@H]2C(=O)O[C@H](c3ccccc3)[C@H](c3ccccc3)N2[C@H](c2ccc(OCCOC(=O)[C@@H]3C[C@@H]4C(=O)N[C@@H](CCCC[N+](C)(C)C)C(=O)N4[C@@H]3c3ccc(O)cc3)cc2)[C@@]12C(=O)Nc1ccc(I)cc12`, the z-score was -0.282.

In turn, `CCCCC(O)C1C=CC2C(=O)N(C)C(=O)C2N1N(c1ccccc1)c1ccccc1` (stereo not given) showed a z-score of -0.991.

For the compound `CCCC=C(CCC)[C@@H](NC(=O)c1cccs1)c1ccc(C(=O)OC)cc1`, the z-score is -0.122.

`Cc1ccccc1C(O)C1C=CC2C(=O)NC(=O)C2N1Nc1ccccn1` (stereo not given) had a z-score of 0.331.

Turning to `C=CCNC(=O)[C@@H]1[C@H]2C(=O)O[C@H](c3ccccc3)[C@H](c3ccccc3)N2[C@H](c2ccccc2OCCO)[C@@]12C(=O)N(C(=O)OCCOC)c1ccc(C#CC3(O)CCCCCC3)cc12`, the z-score was -2.27.

`CCCNC(=O)[C@@H]1c2ccccc2C(=O)N(Cc2ccc(OC(F)(F)F)cc2)[C@H]1c1ccc(CO)cc1` gave a z-score of -0.808.

In turn, `CCCNC(=O)[C@@]1(C)c2ccccc2C(=O)N(c2ccc(C)cn2)[C@H]1c1ccc(CO)cc1` showed a z-score of 0.155.

The compound `COc1cc2c(cc1O)C(c1ccc(CN3CCCC3)cc1)N(Cc1cc3c(cc1Br)OCO3)CC2` (stereo not given) registered a z-score of -2.92.

The values are drawn from PubChem BioAssay.
